# Assay: probe aNog binding to arrayed compounds – biochemical, biotinylated probe, 635/667 nm fluorescence, primary screen (AID 1115);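 note: probe is biotinylated aNog protein used at 0.15 µg/mL for 1 h at 4 C; z-score combines 667 nm fluorescence of each spot with its signal to noise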
# Conditions: small-molecule microarray, higher = more signal
row,SMILES,composite z-score
1,CCOC(=O)C[C@H]1[C@H](OC(=O)c2ccc(C(=O)c3ccccc3)cc2)[C@@H](NC(=O)c2ccccc2)c2cc(OCCCO)ccc2N1C(=O)c1ccc2ccccc2n1,-0.308
2,O=C(c1ccccc1)N1C(=O)[C@@]2(Cc3ccccc31)N=C(c1ccc(OCCCO)cc1)O[C@H]2c1ccccc1,1.57
3,Cc1ccc(N2C(=O)c3ccccc3[C@@H](C(=O)NC3CC3)[C@@H]2c2ccc(CO)cc2)nc1,-0.126
4,[N-]=[N+]=Nc1ccccc1[C@@H]1OC(c2ccc(OCCCO)cc2)=N[C@]1(CCS(=O)(=O)c1ccccc1)C(N)=O,1.51
5,COC(=O)C(CC#Cc1ccc2c(c1)[C@]1(C(=O)N2)[C@H](C(=O)Nc2nc3ccccc3s2)[C@H]2C(=O)O[C@H](c3ccccc3)[C@H](c3ccccc3)N2[C@@H]1c1ccccc1OCCO)C(=O)OC,0.733
6,CCOC(=O)C[C@H]1[C@H](OC(=O)c2ccc(C(=O)c3ccccc3)cc2)[C@@H](NC(=O)CC(C)C)c2cc(OCCCO)ccc2N1C(=O)c1ccc2ccccc2n1,-0.318
7,C=CC[C@]1(C(=O)NCc2ccccc2)N=C(c2ccc(OCCCO)cc2)O[C@H]1c1ccccc1N=[N+]=[N-],-0.572
8,OCCCC1=CC(c2cccs2)N(Cc2cc3c(cc2Br)OCO3)CC1 (stereo not given),-0.105
9,COc1ccc(C#Cc2ccc3c(c2)[C@]2(C(=O)N3)[C@H](C(=O)Nc3nc4ccccc4s3)[C@H]3C(=O)O[C@H](c4ccccc4)[C@H](c4ccccc4)N3[C@@H]2c2ccc(O)cc2)cc1,2.23
10,NC(=O)[C@@H]1[C@H]2C(=O)O[C@H](c3ccccc3)[C@H](c3ccccc3)N2[C@H](c2ccc(O)cc2)[C@@]12C(=O)Nc1ccccc12,0.264
